Experimental data taken from the supplement of paper PMC10981050.
Values joined by “and” are separate entries in the source; they are usually repeats but may differ in a detail not shown here. Identical values can stand only once. Counter-ions that a name gives are not always drawn.

What was measured:
Test in all cases: cell viability relative to vehicle control; higher = less cytotoxic
Conditions in all cases: 10 µM
K562 = test system: K562
Method in brief: (§1)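 Four leukaemia lines, as CRISPR-edited mutant clones and isogenic wild-type clones, were tested against Selleck bioactive, kinase and epigenetic probe libraries after removal of identity-inconsistent compounds. Cells were exposed to a single 10 µM dose for 48 h, and CellTiter-Glo luminescence was then read. Viability was calculated relative to the on-plate vehicle control.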

MARIMO = test system: MARIMO
Method in brief: as §1

MOLM14 = test system: MOLM14
Method in brief: as §1

OCI-AML2 = test system: OCI-AML2
Method in brief: as §1

Row | Compound | cell viability (K562; SRSF2 genotype: SRSF2 P95H/wt) | cell viability (K562; SRSF2 genotype: SRSF2 wt/wt) [%] | cell viability (MARIMO; SRSF2 genotype: SRSF2 P95H/wt) [%] | cell viability (MARIMO; SRSF2 genotype: SRSF2 wt/wt) [%] | cell viability (MOLM14; SRSF2 genotype: SRSF2 P95H/wt) [%] | cell viability (MOLM14; SRSF2 genotype: SRSF2 wt/wt) [%] | cell viability (OCI-AML2; SRSF2 genotype: P95H/wt) [%] | cell viability (OCI-AML2; SRSF2 genotype: wt/wt) [%]
1 | Cc1nn(C)c(COc2ccc(N3CCN(S(=O)(=O)N(C)C)CC3)cc2)c1-c1cccc2c(CCCOc3cccc4ccccc34)c(C(=O)O)n(CCN3CCOCC3)c12 | 93.7% and 106% | 99.8 | 101 | 107 | 98.3 | 101 | 103 | 103
2 | CCCCCCCCCCCCCCCCO [1-Hexadecanol] | 102% and 92.5% | 98.6 | 100 | 109 | 101 | 103 | 94.5 | 116
3 | c1ccc(-c2ccc(C(c3ccccc3)n3ccnc3)cc2)cc1 (stereo unspecified) [Bifonazole] | 82.3% and 83.9% | 79.7 | 81.4 | 87.7 | 84.5 | 94.2 | 83.9 | 82.7
4 | COc1ccc(-c2ccc3c(N4CCOCC4)nc(N4C[C@@H](C)O[C@@H](C)C4)nc3n2)cc1CO | 45.8% and 54.8% | 46.6 | 60.9 | 50.6 | 37 | 29.8 | 33.4 | 34.5
5 | CCOC(=O)[C@H](CCc1ccccc1)N[C@@H](C)C(=O)N(CC(=O)O)C1Cc2ccccc2C1 [Delapril Hydrochloride] | 100% and 97.5% | 95.8 | 91 | 100 | 86.3 | 90.7 | 94 | 91.6
6 | Cc1nc(C)c(C)nc1C [Ligustrazine hydrochloride] | 97.2% and 97.7% | 91.8 | 89.8 | 102 | 95.8 | 98.7 | 87.8 | 107
7 | O=C(NCCCNc1nc(Nc2cccc(NC(=O)N3CCCC3)c2)ncc1I)c1cccs1 | 62.4% and 86.2% | 74.4 | 56.6 | 56.7 | 11.1 | 6.15 | 12.4 | 20.6
8 | COc1cc2nc(N3CCN(C(=O)C4COc5ccccc5O4)CC3)nc(N)c2cc1OC (stereo unspecified) [Doxazosin mesylate] | 94.7% and 100% | 95.9 | 105 | 101 | 92.2 | 105 | 92.7 | 96.5
9 | COc1cc(NC(=O)c2ccc(-c3ccc(Cl)cc3)o2)cc(OC)c1 | 105% and 102% | 103 | 99 | 105 | 113 | 115 | 97.4 | 92.8
10 | O=C(O)Cc1cccc2ccccc12 [Potassium 1-Naphthaleneacetate] | 92.5% and 95.9% | 97 | 97.4 | 97.8 | 90.8 | 95.4 | 103 | 98.8
11 | O=C1N=C(N2CCOCC2)CN1c1ccc(Cl)cc1 | 107% and 99% | 94.4 | 99.3 | 111 | 94.8 | 104 | 95.4 | 86.8
12 | CN1CCN2c3ccccc3Cc3ccccc3C2C1 (stereo unspecified) [Mianserin HCl] | 92.5% and 97.9% | 92.2 | 83.7 | 86.5 | 93.5 | 97.8 | 91.2 | 86.4
13 | CCCCCC1=C(C)CCC1=O [Dihydrojasmone] | 105% | 108 | 101 | 106 | 107 | 105 | 106 | 115
14 | O=C(c1ccc(OCCN2CCCCC2)cc1)c1c(-c2ccc(O)cc2)sc2cc(O)ccc12 [Evista (Raloxifene Hydrochloride)] | 75.3% and 80.4% | 81.3 | 79.3 | 77.8 | 76.2 | 81.3 | 82.7 | 77.2
15 | C#CC1(O)CC[C@H]2[C@@H]3CCC4=CC(=O)CC[C@@H]4[C@H]3CC[C@@]21CC (stereo partly specified) [Norgestrel] | 100% | 97.1 | 95.6 | 103 | 98.2 | 108 | 122 | 114
16 | Nc1ncccc1-c1nc2ccc(-c3ccccc3)nc2n1-c1ccc(C2(N)CCC2)cc1 [Miransertib (ARQ 092)HCl] | 35.5% and 48% | 30.4 | 75.3 | 72.4 | 39.3 | 48.1 | 33 | 49.2
17 | CC(=O)Oc1cccc2ccccc12 [1-Naphthyl acetate] | 90.4% and 85.3% | 95.8 | 92.4 | 97.5 | 93.7 | 93.8 | 93.3 | 90.8
18 | C/C(=N\NC(=O)c1cccc(S(=O)(=O)N2CCOCC2)c1)c1cc(Cl)ccc1O | 57.4% and 51.4% | 37 | 20.1 | 24.4 | 6.59 | 1.96 | 10.8 | 11.4
19 | CN1CC[C@@H](NC(=O)Nc2ccc(C#N)cc2)C[C@@H]1c1nc2ccccc2[nH]1 | 98.5% and 104% | 107 | 104 | 109 | 98.8 | 100 | 98.1 | 112
20 | O=C(Nc1nccs1)C(c1cc(F)ccc1O)N1Cc2ccccc2C1=O (stereo unspecified) | 103% and 94.9% | 96.6 | 94.6 | 105 | 98 | 97.6 | 93.9 | 100
21 | COc1c(C)c(C(=O)c2ccc(N)c(C(=O)O)c2)n2ccccc12 | 106% and 97.6% | 101 | 102 | 110 | 105 | 108 | 97.6 | 106

Row | Compound | cell viability (K562; SRSF2 genotype: SRSF2 P95H/wt) | cell viability (K562; SRSF2 genotype: SRSF2 wt/wt) [%] | cell viability (MARIMO; SRSF2 genotype: SRSF2 P95H/wt) [%] | cell viability (MARIMO; SRSF2 genotype: SRSF2 wt/wt) [%] | cell viability (MOLM14; SRSF2 genotype: SRSF2 P95H/wt) [%] | cell viability (MOLM14; SRSF2 genotype: SRSF2 wt/wt) [%] | cell viability (OCI-AML2; SRSF2 genotype: P95H/wt) [%] | cell viability (OCI-AML2; SRSF2 genotype: wt/wt) [%]
22 | Oc1cc(O)c(Cl)cn1 [Gimeracil] | 105% and 98.5% | 92.4 | 101 | 109 | 102 | 107 | 101 | 111
23 | CC(=O)Nc1nc(-c2cccc(NS(=O)(=O)c3cccc4c(N(C)C)cccc34)c2)cs1 | 61.8% and 63.7% | 62 | 58.7 | 43.8 | 62.4 | 66.6 | 33.3 | 40.5
24 | CC1OC(OC2C(OC3CCC4(C)C(CCC5(C)C4CC=C4C6CC(C)(C)CCC6(C(=O)OC6OC(COC7OC(CO)C(O)C(O)C7O)C(O)C(O)C6O)CCC45C)C3(C)CO)OCC(O)C2O)C(O)C(OC2OC(CO)C(O)C(O)C2O)C1O (stereo unspecified) [Macranthoidin A] | 99.3% and 97.9% | 100 | 100 | 102 | 102 | 96.6 | 98 | 105
25 | Cc1cc(C)nc(NS(=O)(=O)c2ccc(NC(=S)NC(=O)COc3ccc(Br)cc3Cl)cc2)n1 | 91.4% and 83.1% | 85.5 | 82.3 | 90.7 | 83.5 | 91.1 | 88.6 | 84.6
26 | COc1ccc2cc3[n+](cc2c1OC)CCc1cc2c(cc1-3)OCO2 [Berberine] | 65.6% and 74.1% | 72.6 | 67.3 | 62.1 | 75.4 | 81.8 | 52 | 53.8
27 | N[C@@H](Cc1cc(I)c(O)c(I)c1)C(=O)O [3,5-Diiodotyrosine Dihydrate] | 94.2% and 94.5% | 97.4 | 97 | 102 | 96.6 | 99.9 | 100 | 102
28 | Cc1c(NC(=O)OC[C@@H]2COCCN2)cn2ncnc(Nc3ccc4c(cnn4Cc4cccc(F)c4)c3)c12 | 75.3% and 73.2% | 71.7 | 76.4 | 79.8 | 63.8 | 69.6 | 68.7 | 64.8
29 | Nc1ncnc2c1ncn2[C@@H]1O[C@H](COP(=O)(O)O)[C@@H](O)[C@H]1O [5'-Adenylic acid] | 99.5% and 92.5% | 90.4 | 84 | 87.2 | 87.1 | 89.3 | 99.6 | 93.9
30 | O=c1cc(-c2ccccc2)oc2cc(O[C@@H]3O[C@H](CO[C@@H]4O[C@H](CO)[C@@H](O)[C@H](O)[C@H]4O)[C@@H](O)[C@H](O)[C@H]3O)c(O)c(O)c12 [Oroxin B] | 101% and 105% | 98.7 | 102 | 104 | 112 | 107 | 95.6 | 98.6
31 | OCc1ccc(O)cc1 [4-Hydroxybenzyl alcohol] | 108% and 106% | 111 | 98 | 112 | 108 | 109 | 111 | 95.3
32 | CC(C[N+](C)(C)C)OC(N)=O (stereo unspecified) [Bethanechol chloride] | 97.9% and 102% | 102 | 111 | 112 | 108 | 109 | 109 | 98.2
33 | O=C(C=Cc1cccnc1)c1ccncc1 | 81.1% and 89% | 77.7 | 64.4 | 62.8 | 19.3 | 18.4 | 16.8 | 28.9
34 | OCCN(CCO)c1nc(N2CCCCC2)c2nc(N(CCO)CCO)nc(N3CCCCC3)c2n1 [Dipyridamole (Persantine)] | 95.7% and 95.1% | 94.8 | 93.1 | 114 | 111 | 107 | 99.9 | 108
35 | CCNC(=O)c1noc(-c2cc(Cl)c(O)cc2O)c1-c1ccc(OC)cc1 | 20.7% and 32.8% | 25.5 | 31.9 | 25.1 | 2.02 | 2.25 | 16.2 | 20.2
36 | O=C(Nc1ccc(Oc2ccc(Cl)cc2)c(Cl)c1)c1cc(I)cc(I)c1O [Rafoxanide] | 85.2% and 95.8% | 97.9 | 101 | 111 | 80.4 | 108 | 105 | 101
37 | CCOC(=O)/C=C\C(=O)OCC [Diethylmaleate] | 102% and 96.1% | 99.8 | 97.5 | 109 | 104 | 105 | 98.9 | 111
38 | CN1CCN(CCOc2cc(OC3CCOCC3)c3c(Nc4c(Cl)ccc5c4OCO5)ncnc3c2)CC1 [Saracatinib (AZD0530)] | 7.73% and 16.1% | 9.65 | 97.1 | 107 | 50.3 | 55.9 | 73.4 | 63.4
39 | COc1cc2nc(N3CCCC3)nc(NCCCCCN3CCCC3)c2cc1OC | 2.75% and 3.32% | 4.26 | 9.85 | 3.33 | 0.26 | 0.27 | 0.31 | 0.37
40 | O=C(Nc1cccc2c(=O)cc(-c3nnn[nH]3)oc12)c1ccc(OCCCCc2ccccc2)cc1 [Pranlukast] | 103% | 104 | 106 | 114 | 101 | 104 | 105 | 113
41 | COc1cc2nccc(Oc3ccc(NC(=O)C4(C(=O)Nc5ccc(F)cc5)CC4)cc3)c2cc1OC [Cabozantinib malate] | 21% and 29.7% | 23.6 | 67.3 | 87.3 | 6.23 | 7.8 | 23.3 | 27.8
42 | CC(=O)c1ccccc1O [2'-Hydroxyacetophenone] | 101% and 100% | 99.4 | 99.1 | 96.6 | 105 | 101 | 102 | 105
